Compounds with a hit are over-represented: about 6.7% of the library has one in this group of screens.
BoNT A protease = BoNT/A light chain protease inhibitors, primary screen, biochemical, flow cytometry, MLPCN library; multiplex microsphere protease substrate cleavage; hit rate 0.17% among 360,000; inhibition, % at 10 µM; further: plate controls were buffer without enzyme for full effect and enzyme alone for no effect
BoNT-F LC inh = BoNT/F light chain protease inhibitors, primary screen, biochemical, flow cytometry, MLPCN library; Botulinum neurotoxin type F light chain protease (Clostridium botulinum); Multiplex microsphere protease cleavage assay; inhibition, % at 10 µM; hit rate 0.22% among 360,000; in the data active means inhibition above about 35%, passing the limit was not always enough; inconclusive means no clear call, values can overlap the other calls; further: plate controls were buffer without enzyme for full effect and enzyme alone for no effect
GDH-TPI inh = GDH-TPI coupling enzyme inhibitors, primary screen, artefact control for M. tuberculosis FBA inhibitor project, biochemical, absorbance, full deck; GDH-TPI coupled enzyme counterscreen, NADH absorbance; inhibition, % at 4.8 µM; hit rate 1.2% among 360,000; AID 588335, 2011; in the data active means inhibition above about 30%;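 further: 0% = DMSO wells and 100% = wells lacking the enzyme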
FBA Mtb inh = Mtb FBA enzyme inhibitors, primary screen, biochemical, fluorescence, strain H37Rv; Fructose-bisphosphate aldolase (Mycobacterium tuberculosis (strain ATCC 25618 / H37Rv)), …; purified M. tuberculosis FBA, fluorescence read-out; inhibition, % at 1 µM; hit rate 2.3% among 360,000; in the data active means inhibition above about 27%;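 further: 0% = vehicle and 100% = reference inhibitor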
Anthrax LF prot = Bacillus anthracis LF protease inhibitors, primary screen, biochemical, multiplex microsphere, MLPCN library; hit rate 0.12% among 360,000; multiplex microsphere protease cleavage assay; inhibition, % at 10 µM; AID 588501, 2011; further: plate controls were buffer without enzyme for full effect and enzyme alone for no effect
Autofluor counter = compound fluorescence in toxin protease inhibitor counterscreen. hit rate 3.1% among 360,000. fluorescence intensity (no concentration beside the values). compound autofluorescence counterscreen, microsphere flow cytometry; stronger effect = higher value. AID 624483; in the data active means fluorescence intensity above about 16000; inconclusive means no clear call, values can overlap the other calls
An asterisk follows results filed as active; ? = inconclusive; . = no result shown; + = active, no number. Unless noted, no stated cut-off is given here; in the data, active means inhibition above about 30%; inconclusive means no clear call, values can overlap the other calls; inactive means below that.

SMILES | BoNT A protease | BoNT-F LC inh | GDH-TPI inh | FBA Mtb inh | Anthrax LF prot | Autofluor counter
CCOc1cc(C(=O)N2CCN(c3ccccc3)CC2)cc(OCC)c1OCC | 0 | 4 | -2 | 2 | -5 | 3241
O=C(CSc1cn[nH]n1)Nc1cccc(C(=O)O)c1 | -1 | 3 | 2 | 2 | 0 | 6101
CCC1(CC)Cc2ccccc2-c2nc(NCCO)[nH]c(=O)c21 | 3 | 7 | 20 | 168* | -1 | 20997*
COc1ccc(N2CCN(C(=O)c3ccccc3NS(=O)(=O)c3ccccc3)CC2)cc1 | -3 | 1 | -7 | 2 | 1 | 4743
N#Cc1c(=O)c2nc(NCCCO)ncc2n2c(=O)c3ccccc3[nH]c12 | 1 | 3 | 20 | -6 | -1 | 1991
COc1nc(Nc2ccc(O)cc2)nc(OC(C(F)(F)F)C(F)(F)F)n1 | -1 | -7 | 2 | -2 | -5 | 16552*
COc1ccc(CN2CCCC(CNC(=O)c3ccc(F)cc3)C2)c(C)c1C (stereo not drawn) | 0 | 6 | -3 | 0 | -4 | 2571
O=C(c1cccc(S(=O)(=O)N2CCN(c3ccc(F)cc3)CC2)c1)N1CCCC(C(F)(F)F)C1 (stereo not drawn) | -1 | 5 | 8 | -2 | 6 | ?
COc1ccccc1-c1cc(C(F)(F)F)c(C#N)c(=O)[nH]1 | 0 | -7 | 10 | + | -2 | 2639
Cc1cccc(NC(=O)/C(=C\c2cccs2)NC(=O)c2ccccc2)c1 | 0 | 2 | 34* | -1 | -5 | 3365
CCOC(=O)c1nc2sc3c(c2c(=O)n1C(C)C(=O)OCC)CCCC3 (stereo not drawn) | 2 | 6 | 11 | 135* | -3 | 4681
CN(C)CCCNc1c2ccccc2nc2ccccc12 | 0 | 7 | 7 | 177* | -2 | 3163
CCOc1ccc(NC(=O)Cn2nnc(C(=O)NCc3cccs3)c2N)cc1 | 0 | -1 | 8 | 0 | -1 | 5359
C(=N\n1cnnc1)/c1ccccn1 | -1 | -2 | -4 | 3 | 3 | 10185
O=C(Nc1ccc(N2CCCCC2)c(Cl)c1)c1cccnc1 | 0 | 30 | 3 | 2 | 1 | 5714
C=CCSc1[nH]c(=O)cc(C)c1C(N)=O | 2 | 4 | 10 | -1 | -2 | 19287*
CCCCCn1nc(C)c2c(C)cc(=O)[nH]c21 | -1 | -14 | -1 | -1 | -1 | 4598
CCn1c2ccccc2c2cc(NC(=O)c3cccc(OC)c3OC)ccc21 | 3 | -16 | 14 | 2 | 0 | 2025
CCOC(=O)C1(CCOc2ccccc2)CCN(Cc2cccc(OC)c2O)CC1 | 0 | ? | -13 | 3 | 11 | 4124
CCN(CC)S(=O)(=O)c1ccc(F)c(C(=O)NCCC(C)C)c1 | ? | -2 | 9 | 0 | 1 | 17171*
COc1ccc(NC(=S)N2CCN(c3ccccn3)CC2)cc1 | 0 | -4 | 5 | 4 | -2 | 2618
O=C(NCCN1C(=O)S/C(=C\c2ccc(OC(F)F)cc2)C1=O)c1cnccn1 | -1 | -12 | 28 | -2 | 1 | 6898
CCCCC(=O)N1CCCC(C(=O)OCC)C1 (stereo not drawn) | -1 | 0 | 7 | -1 | -1 | 22655*
COc1ccc(NC(=O)Cn2cccc2)cc1Cl | 2 | 1 | -4 | 3 | -2 | 22292*
CCCc1cc(C(N)=O)c(NC(=O)c2ccoc2C)s1 | -8 | -12 | 11 | -3 | -1 | 23003*
SMILES | BoNT A protease | BoNT-F LC inh | GDH-TPI inh | FBA Mtb inh | Anthrax LF prot | Autofluor counter
Cc1cc2oc(=O)cc(-c3ccccc3)c2c(C)c1-c1ccc(N(C)C)cc1 | -1 | -6 | 10 | -2 | -12 | 3908
CCCCSc1cc(=O)n(-c2ccccc2)nc1C(=O)OCC | -2 | -4 | 6 | 3 | 0 | 23302*
COc1ccccc1CC(=O)Nc1cc2oc3ccccc3c2cc1OC | 5 | 34* | 4 | 2 | 3 | 3972
N=c1c(C(=O)NC2CCCC2)cc2c(=O)n3ccccc3nc2n1C1CCCC1 | 3 | 4 | 14 | 123* | -2 | 15750
COc1ccc(OC)c(/C=C2\NC(=O)NC2=O)c1 | 23 | ? | 8 | 4 | 131* | 6990
CCOC(=O)c1c(CN2CCCCC2C)oc2ccc(OC)cc12 (stereo not drawn) | -2 | -3 | -4 | 5 | -1 | 22711*
Cc1nnc(SCC(=O)Nc2ccc3c(c2)OCCO3)s1 | -5 | -5 | -6 | 3 | -1 | 21759*
COc1cc2ccccc2cc1C(=O)N/N=C/c1ccc2c(c1)OCO2 | 1 | 9 | 42* | 4 | -2 | ?
Nc1nonc1-n1nnc(C(=O)N/N=C/c2ccncc2)c1-c1cccs1 | -7 | -13 | 10 | -4 | -2 | 8369
CSc1ccc(/C=C2\C(=N)N3N=C(CC(=O)N4CCOCC4)SC3=NC2=O)cc1 | 1 | 4 | 18 | 0 | -2 | 4310
COc1cccc(CNCCc2ccc(F)cc2)c1 | 1 | -18 | -4 | 0 | 2 | 3310
COc1ccc(-c2ccoc2)cc1[C@H]1[C@H]2C=CC[C@@H](C)[C@@H]2C(=O)N1Cc1ccccc1 | 0 | 6 | -5 | 12 | 1 | 3479
C/C(CC(=O)Nc1cccc2c1CCCC2)=N\NC(=O)COc1ccccc1 | 0 | 2 | -4 | 0 | -1 | 2065
CCc1nnc(NC(=O)C(=O)NCCOC(=O)c2ccccc2Cl)s1 | 0 | -3 | 9 | 3 | -5 | 5550
COC(=O)c1[nH]c2cc(OC)c(OC)cc2c1NC(=O)c1cccc(OC)c1 | 0 | -17 | 32* | -2 | -5 | 3795
COc1ccc2c(c1)C(=NO)c1cc(OC)ccc1-2 | 0 | -2 | 4 | 1 | 1 | 4670
CC(NC(=O)/C(C#N)=C/c1ccco1)c1ccccc1 (stereo not drawn) | 0 | 2 | 52* | -1 | 2 | 4303
O=C(O)CSc1nnc(-c2ccncc2)n1C1CCCCC1 | ? | 4 | -12 | 1 | 0 | 19539*
CCOC(=O)c1c[nH]c2c3c(ccc2c1=O)CCCC3 | -5 | -8 | -11 | -1 | 2 | 21559*
CC(C)CCn1c(=O)c(C(=O)NCc2ccc3c(c2)OCO3)c(O)c2ccccc21 | 2 | 8 | 6 | 0 | -4 | 3746
CC(=O)Nc1ccc(-c2ccnc3c2CC(C)(C(=O)Nc2ccccc2)O3)cc1 (stereo not drawn) | 0 | 3 | 2 | 9 | 0 | 3696
COc1cccc2cc(C(=O)NCc3ccco3)c(=O)oc12 | 0 | 0 | 12 | 1 | -2 | 2540
COc1ccc(C)cc1S(=O)(=O)N1CCC(C)CC1 | 4 | 5 | 8 | 0 | 3 | 21743*

High-throughput results deposited in PubChem BioAssay by several laboratories.
